Data: PubChem BioAssay (NCI)
About 83,000 compounds went through this panel and 20% of them were active in at least one assay; those are over-represented in the sample as a whole.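 Compound tested at a single concentration for 48 hours in 96-well plates; a percent growth value below 10 was scored as active.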 Activity calls are given as the source filed them.

What was measured:
Test in all cases: NCI-60 one-dose screen, 48 h (100 = growth as untreated, 0 = no growth, -100 = all killed)
Conditions in all cases: 10 µM unless noted
[1] = system: SK-MEL-2 melanoma
[2] = system: EKVX NSCLC
[3] = system: SN12C renal
[4] = system: UO-31 renal
[5] = system: TK-10 renal
[6] = system: ACHN renal
[7] = system: CAKI-1 renal
[8] = system: A498 renal
[9] = system: CCRF-CEM leukemia
[10] = system: MOLT-4 leukemia

Measured: growth

CC(=O)c1ccc(Nc2nccc(-c3ccc4ccccc4c3)n2)cc1
inactive: [1] 91.7% | [2] 96.5% | [3] 101% | [4] 86.1% | [5] 87.2% | [6] 98.8% | [7] 104% | [9] 88.3% | [10] 74.4%
active: [8] 1.1%

CCO/C=N/C1=C(C#N)C(c2ccc(F)cc2)c2sc3c(F)cccc3c2O1 (stereo not given)
inactive: [2] 66.5% | [3] 49.7% | [4] 54.2% | [5] 64.4% | [6] 54% | [7] 25.2% | [8] 40.8% | [9] 22.9% | [10] 51.5%
active: [1] 2.27%

CC1(C)N=C(N)N=C(N)N1c1ccc(CCCCc2ccccc2)c(Cl)c1
inactive: [2] 53% | [3] 11% | [4] 49.5% | [5] 15.9% | [6] 18.8% | [7] 14.1% | [8] 54.5% | [9] 13.2%
active: [1] 4.71% | [10] 1.8%

CCNC(=O)Oc1ccc(/C(=C(/C)Cc2ccc(OC)cc2)c2ccc(OCCN3CCCCC3)cc2)cc1
inactive: [1] 92.3% | [2] 79.8% | [3] 71.4% | [4] 50.5% | [5] 82.6% | [6] 94.8% | [7] 90% | [8] 90.8% | [9] 36.5% | [10] 31.4%

C=C(c1ccc(OC)c(/C=C/C(=O)c2ccc3c(c2)OCO3)c1)c1cc(OC)c(OC)c(OC)c1
inactive: [1] 32.1% | [2] 23.4% | [4] 23.4% | [5] 23% | [7] 11.6% | [8] 17.7% | [9] 13.3% | [10] 11.1%
active: [3] 8.55% | [6] -26.5%

CCS/C(Nc1ccccc1)=C(\C#N)C(=O)Nc1ccc(OC)cc1
active: [1] -0.335% | [9] 8.29%
inactive: [2] 52.4% | [3] 37.8% | [4] 50% | [5] 47.7% | [6] 51.9% | [7] 40.4% | [8] 22.7% | [10] 10.1%

CS(=O)(=O)c1nnc(-c2ccccc2)s1
inactive: [1] 112% | [2] 109% | [3] 105% | [5] 113% | [6] 83.9% | [7] 94.9% | [8] 91.4% | [9] 76.5% | [10] 88.1%
active: [4] -71.4%

COc1ccc(C(=O)/C=C/c2ccc(Cl)cc2)cc1S(=O)(=O)Nc1c(N)nc(SC)[nH]c1=O
inactive: [1] 95.8% | [2] 85.2% | [3] 16.8% | [4] 51.6% | [5] 79.6% | [6] 82.1% | [7] 68.5% | [8] 80.9% | [10] 59.8%
active: [9] 9.03%

COC(=O)c1cc(Br)ccc1O
inactive: [1] 101% | [2] 113% | [3] 99.5% | [4] 95.1% | [5] 95.5% | [6] 99.5% | [7] 101% | [8] 101% | [9] 98.6% | [10] 103%

Cc1c(CN)cc(-c2ccc(Cl)cc2)n1-c1ccccc1
active: [8] -7.73%
inactive: [1] 90.2% | [2] 82.6% | [3] 87.6% | [4] 59.2% | [5] 66.3% | [6] 74.7% | [7] 40.7% | [9] 81.7% | [10] 82.3%

CCOC(=O)C1=C(C)C(Cl)=N/C1=C\c1[nH]c(Cl)c(C)c1C(=O)OCC
inactive: [1] 109% | [2] 99.5% | [3] 100% | [4] 86.5% | [5] 109% | [6] 107% | [7] 94.5% | [8] 104% | [9] 51.9% | [10] 80.3%

Cc1[nH]c(C2CC(c3ccc(C(F)(F)F)c(F)c3)=NN2c2ccccc2)c(C)c1C(=O)NCC(F)(F)F (stereo not given)
inactive: [1] 104% | [2] 69.3% | [3] 90.7% | [4] 58.8% | [5] 151% | [6] 95.8% | [7] 59% | [8] 48.2% | [9] 79.4% | [10] 58.3%

Cc1ccc(CNc2c3ccccc3nc3ccccc23)cc1
inactive: [1] 42.7% | [2] 37.9% | [3] 24.9% | [4] 12% | [5] 35.8% | [6] 14% | [7] 18.6% | [9] 20.9%
active: [8] 7.64% | [10] 4.29%
